Experimental data taken from PubChem BioAssay (NCI).
About 83,000 compounds went through this panel and 20% of them were active in at least one assay; those are over-represented in the sample as a whole.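 Cell lines were cultured in 96-well plates, exposed to a single compound concentration, and assessed for percent growth 48 hours later.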 Values without a mark were called inactive. Activity calls are given as the source filed them. How the source made its calls: active means growth percent below 10; inactive means the rest.

What follows are compounds tested on NCI-H23 lung (assay: NCI-60 one-dose screen, 48 h (100 = growth as untreated, 0 = no growth, -100 = all killed)). Conditions: 10 µM unless noted.

| SMILES | growth [%] |
| --- | --- |
| COc1ccc2nc(NC(=O)c3cccnc3Nc3cc(OC)c(OC)c(OC)c3)sc2c1 | 22.6 |
| CCCCCCCCCc1cc(CN2CCCCC2)c(O)c(CN2CCCCC2)c1 | 39.4 |
| CCOc1ccc(Nc2nc(-c3c(C)nc4ncccn34)cs2)cc1 | 24.2 |
| C=C1CCC2C3(C)COC(C)(C)OC3CCC2(C)C1C/C=C1/C(=O)OCC1OC(C)=O (centres undefined) | 50.4 |
| CSc1nc(NCCO)c(C#N)c(-c2cccc(N)c2)n1 | 90.5 |
| Nc1ccc(N2CCOCC2)cc1 | 86.1 |
| O=C1C[C@H](Sc2nc(-c3ccc(F)cc3)cc(C(F)(F)F)n2)[C@H]2CO[C@@H]1O2 | 99.2 |
| Cc1nc2sc(C(=O)Nc3cccc4c3OCCO4)c(N)c2cc1C(C)O (centres undefined) | 57.6 |
| COc1cc(NCCCCN=C(N)N)c2ncccc2c1 | 13.9 |
| CCOC(=S)SCc1ccc(Cl)cc1 | 111 |
| NCc1cn2cc(Cl)sc2n1 | 107 |
| O=C1C=CC(=O)c2c1nc1n2CCCC1 | 39.2 |

These compounds were tested on NCI-H226 lung in the same assay as above. Conditions: 10 µM unless noted.

| SMILES | growth |
| --- | --- |
| CN1CCN(Cc2ccc(NC(=O)c3[nH]ncc3Nc3ncnc4c3CCC4)cc2)CC1 | 9.05% (active) |
| CCN(C(=O)CN1CCN(c2cc3c(cc2F)c(=O)c(C(=O)O)cn3C2CC2)CC1)c1nc(-c2ccc(OC)cc2)cs1 | 85.8% |
| C[C@@H]1CC[C@@H]2[C@@H]1[C@H](OC(=O)/C=C/c1ccccc1)[C@]1(C3CCCCC3)C[C@@H](OC(=O)CO)[C@@]2(C)O1 | 68.2% |
| Cc1cc(=O)oc2cc(Oc3nc(-c4ccc(Cl)cc4)cn4c(-c5ccc(Cl)cc5)cnc34)ccc12 | 93% |
| Nc1cc2ccncc2c2ccccc12 | 44% |
| O=C([C@@H](COCc1ccccc1)N1C(=O)[C@@H](N2C(=O)OC[C@@H]2c2ccccc2)[C@H]1/C=C/c1ccccc1)N1CCC(CCN2CCCCC2)CC1 | 93.8% |
| COc1ccc(N(Cc2cc(OC)c(OC)c(OC)c2)C2OC(=O)c3ccccc32)cc1 (centres undefined) | 67.2% |
| Cn1c2ccccc2c2c3c(c4c5ccccc5[nH]c4c21)C(=O)N(N)C3=O | 53.4% |
| COC(/C=C/c1ccc([N+](=O)[O-])cc1)OC | 106% |
| OC(c1cccc(C(F)(F)F)c1)c1cnccc1NC1CCCCCC1 (centres undefined) | 62.4% |
| O=C(CNC1C2CC3CC(C2)CC1C3)Sc1nnc2sc3ccccc3n12 (centres undefined) | 91.3% |
| C=CC[N+]1(CC)CCN=C1CCCCCCCCCCCCCCCCC (centres undefined) | -50% (active) |
| O=C(Nc1ccc(CN2CCOCC2)cc1)c1[nH]ncc1Nc1ncnc2sccc12 | 15.5% |
| O=c1c(/C=C/c2ccco2)nnc(SCCN2CCOCC2)n1/N=C/c1ccc([N+](=O)[O-])cc1 | 85.5% |
| COc1cc(C2CC(=O)Nc3c2c(C)nn3-c2nc3ccccc3[nH]2)cc(OC)c1OC (centres undefined) | 99.1% |
| CCCCN(CCCC)CCC(C)(O)c1cc2ccccc2c2ccccc12 (centres undefined) | 107% |
| OCCNCCNc1c2ccccc2nc2ccccc12 | 58.3% |
| C/C(=C(/c1ccc(O)cc1)c1ccc(OCCN(C)C)cc1)c1ccccc1 | 89.4% |
| CC#Cc1nc2ccccc2c(=O)[nH]1 | 64.5% |
| CNC(=O)c1cc(Oc2ccc3nc(NC(=O)Nc4ccc(N5CCC(N(C)C)CC5)cc4)sc3c2)ccn1 | 94.9% |
| CCN(CC)CCCNc1cc(OC)cc2nc3cc(Cl)ccc3nc12 | -20.8% (active) |
| Cn1c2ccccc2c2c3c(c4c5ccccc5n(CCCCCC#N)c4c21)C(=O)N(O)C3=O | 25.1% |
| CN1CCN(Cc2ccc(NC(=O)c3[nH]ncc3Nc3ccnc4ccsc34)cc2)CC1 | 5.11% (active) |
| O=C(NCc1cccc(C(F)(F)F)c1)[C@H](CCC(=O)N1CCN(C2CCCCC2)CC1)N1C(=O)[C@@H](N2C(=O)OC[C@@H]2c2ccccc2)[C@H]1/C(Cl)=C/c1ccccc1 | 73.2% |
| CC/C(=C(\c1ccccc1)c1ccc(OCCNC)cc1)c1ccccc1 | -84.1% (active) |
| O=C(COCc1c(-c2ccccc2)no[n+]1[O-])Nc1ccc(C(=O)/C=C/c2ccc3c(c2)OCO3)cc1 | 96.6% |
| COc1ccc2nc(NC(=O)c3cccnc3Nc3cc(OC)c(OC)c(OC)c3)sc2c1 | 10.9% |
